{"source": "PubChem BioAssay (NCATS)", "note": "Inconclusive results are not listed. Active and inactive are the calls of the source. Calls come from the whole dose curve; as a rule, active = well fitted cell-killing curve with a large enough effect; inconclusive = small, poorly fitted or top-dose-only effect; inactive = flat fitted curve, though single readings scatter. % is set by controls: 0 for no effect and ±100 for the full control effect.", "data": [{"assay": "qHTS of pediatric cancer cell lines to identify multiple opportunities for drug repurposing: Primary screen for TC32 cells (AID 1347089); note: nearly all actives have a fitted effect of over 60% in size", "settings": "TC32 Ewing sarcoma viability, CellTiter-Glo luminescence, 48 h; series mostly up to 45.8 µM; activity change, negative = cytotoxic: at the top concentration", "source_text": "Drug repurposing or repositioning has been offered as a strategy for drug development in oncology programs. This approach has special potential for childhood cancers and other rare or orphan diseases, where the expected return on new drug development has been a disincentive to pharmaceuticals.\nIn this project we exploit the poly-pharmacology of drugs to discover new indications via phenotypic screening of a panel of 19 well-characterized cell lines derived from solid tumors seen in children and adolescents. The goal is to identify approved drugs with previously unrecognized anticancer properties that has the potential to reveal new mechanisms and biological processes involved in carcinogenesis or drug resistance. We employed a titration-based paradigm (quantitative high-throughput screening or qHTS), where all compounds were tested at multiple concentrations for their effect on cell viability. Concentration-response curves (CRCs) were derived directly from the primary screen, and both potency and efficacy values were used to identify compounds with robust bioactivity profiles. We screened the NIH Chemical Genomics Center (NCGC) Pharmaceutical Collection (NPC) and Mechanism Interrogation Plate (MIPE) small molecule collections of approved and investigational compounds against these cell lines; and measured metabolically active cells after 48 hours of compound treatment as a proxy for cell viability.\nAssay Submitter: Nathalia J. Martinez, National Center for Advancing Translational Sciences, National Institutes of Health, Rockville, MD, USA; email: natalia.martinez@nih.gov\n[1] Shen, M et al. Quantitative high-throughput phenotypic screening of pediatric cancer cell lines identifies multiple opportunities for drug repurposing. Oncotarget 2017 Dec 19;9(4):4758-4772. PMID 29435139.\nThe cells were obtained from University of North Carolina (UNC), Pediatric Preclinical Testing Program (PPT), and Coriell Institute (CI).\nqHTS cell viability assay:\nCells were assayed in growth media at a density of 500-1,000 cells/well. Five microliters of cells were dispensed into 1,536-well, white, solid-bottom, TC-treated plates (Greiner Bio One) using a multidrop dispenser and incubated at 37 degrees C, 5% CO2, under a humidified atmosphere for 5 hours. Twenty-three nanoliters of compounds and controls (neutral control DMSO or positive control bortezomib at final concentration of 2.3 uM) were subsequently transferred by Kalypsys pintool. For primary screens, the MIPE collection was tested at 11-point dilutions (final concentrations range from 0.78 nM to 46 µM) and the NPC collection at 8-point dilutions (final concentrations range from 0.59 nM to 46 µM). Compounds tested in follow-up screens were assayed at 11-point dilutions. Cells were incubated for 48 hours, followed by addition of 3 uL of CellTiter-Glo (Promega). After a 15min incubation at room temperature, samples were analyzed for luminescence intensity using a ViewLux High-throughput CCD imager equipped with clear filters.", "values": [{"smiles": "O=C(O)Cc1ccc(CCNS(=O)(=O)c2ccc(Cl)cc2)cc1", "activity change, negative = cytotoxic": "5.07% (inactive)"}, {"smiles": "O=C(Cn1ccnc1[N+](=O)[O-])NCc1ccccc1", "activity change, negative = cytotoxic": "5.94% (inactive)"}, {"smiles": "c1ccc2[nH]ccc2c1", "activity change, negative = cytotoxic": "0% (inactive)"}, {"smiles": "CN1CCN(C(=O)C2CCCCC2)CC1", "activity change, negative = cytotoxic": "8.91% (inactive)"}, {"smiles": "CC1(C)S[C@@H]2[C@H](NC(=O)C(C(=O)O)c3ccccc3)C(=O)N2[C@H]1C(=O)O", "note": "(stereo not given in full)", "activity change, negative = cytotoxic": "0.881% (inactive)"}, {"smiles": "CN[C@@H]1[C@@H](O)[C@@H](O[C@@H]2[C@H](O)[C@H](O[C@H]3OC(CN)=CC[C@H]3N)[C@@H](N)C[C@H]2N)OCC1(C)O", "note": "(stereo not given in full)", "activity change, negative = cytotoxic": "9% (inactive)"}, {"smiles": "CCCCCOC(=O)Nc1nc(=O)n([C@@H]2O[C@H](C)[C@@H](O)[C@H]2O)cc1F", "activity change, negative = cytotoxic": "0% (inactive)"}, {"smiles": "Cc1[nH]c(C)c(Cl)c(=O)c1Cl", "activity change, negative = cytotoxic": "11.1% [at 16 µM] (inactive)"}, {"smiles": "CCCCCCCCCCOc1cc2c(=O)c(C(=O)OCC)c[nH]c2cc1OCC", "activity change, negative = cytotoxic": "8.44% [at 4.81 µM] (inactive)"}, {"smiles": "Cc1cc(=O)[nH]c(=S)[nH]1", "activity change, negative = cytotoxic": "7.21% (inactive)"}, {"smiles": "CC(C)=CCC/C(C)=C/CO", "activity change, negative = cytotoxic": "6.8% (inactive)"}, {"smiles": "Nc1ccncc1N", "activity change, negative = cytotoxic": "8.43% (inactive)"}, {"smiles": "CCCNC(C)C(=O)Nc1c(C)csc1C(=O)OC", "note": "(stereo not given)", "activity change, negative = cytotoxic": "10.5% (inactive)"}, {"smiles": "O=C(c1ccccc1)C(O)c1ccccc1", "note": "(stereo not given)", "activity change, negative = cytotoxic": "9.82% (inactive)"}, {"smiles": "CC(C)CCCC(C)CCCC(C)CCCCC(C)CCCC(C)CCCC(C)C", "note": "(stereo not given)", "activity change, negative = cytotoxic": "2.45% (inactive)"}, {"smiles": "CC(=O)N[C@@H](CC(C)C)C(=O)O", "activity change, negative = cytotoxic": "13.9% (inactive)"}, {"smiles": "CCN(CC)CC1CCCCN1CC(=O)N1c2ccccc2C(=O)Nc2cccnc21", "note": "(stereo not given)", "activity change, negative = cytotoxic": "9.67% (inactive)"}, {"smiles": "CCOC(=O)OC(C)OC(=O)[C@@H]1N2C(=O)[C@@H](NC(=O)[C@H](N)c3ccccc3)[C@H]2SC1(C)C", "note": "(stereo not given in full)", "activity change, negative = cytotoxic": "-7.04% (inactive)"}, {"smiles": "O=c1[nH]c(=O)c2ccccc2o1", "activity change, negative = cytotoxic": "1.49% (inactive)"}, {"smiles": "CC(CSC(=O)c1ccccc1)C(=O)N1C[C@@H](Sc2ccccc2)C[C@H]1C(=O)O", "note": "(stereo not given in full)", "activity change, negative = cytotoxic": "10.8% [at 16 µM] (inactive)"}, {"smiles": "COc1ccccc1OC(=O)Oc1ccccc1OC", "activity change, negative = cytotoxic": "9.82% (inactive)"}, {"smiles": "O=C(O)COC(=O)Cc1ccccc1Nc1c(Cl)cccc1Cl", "activity change, negative = cytotoxic": "18.5% (inactive)"}, {"smiles": "CCN[C@H]1CN(CCCOC)S(=O)(=O)c2sc(S(N)(=O)=O)cc21", "activity change, negative = cytotoxic": "5.88% (inactive)"}, {"smiles": "Cc1cccc(Nc2ccccc2C(=O)O)c1C", "activity change, negative = cytotoxic": "16.8% (inactive)"}, {"smiles": "Nc1ncnc2c1ncn2[C@@H]1O[C@H](COP(=O)(O)O)[C@@H](O)[C@H]1O", "activity change, negative = cytotoxic": "13.1% (inactive)"}, {"smiles": "CN/C(=C\\[N+](=O)[O-])NCCSCc1csc(CN(C)C)n1", "activity change, negative = cytotoxic": "1.01% (inactive)"}, {"smiles": "CC(=O)Nc1ccc(C(=O)O)cc1", "activity change, negative = cytotoxic": "12.1% (inactive)"}, {"smiles": "Nc1c2c(nc3c1CCC3)CCCC2", "activity change, negative = cytotoxic": "5.57% (inactive)"}, {"smiles": "NS(=O)(=O)c1cc(-c2nn[nH]n2)c(NCc2cccs2)cc1Cl", "activity change, negative = cytotoxic": "6.84% (inactive)"}, {"smiles": "CCN(CC)CCOC(=O)C(c1ccccc1)c1ccccc1", "activity change, negative = cytotoxic": "6.74% (inactive)"}, {"smiles": "CC[C@H](C)[C@H](N)C(=O)O", "activity change, negative = cytotoxic": "-24.7% (inactive)"}, {"smiles": "COc1cc(O)cc(O)c1", "activity change, negative = cytotoxic": "7.26% (inactive)"}, {"smiles": "O=C(/C=C/c1ccccc1)OCc1ccccc1", "activity change, negative = cytotoxic": "7.53% (inactive)"}, {"smiles": "OCCN1C[C@H](O)[C@@H](O)[C@H](O)[C@H]1CO", "activity change, negative = cytotoxic": "14.8% (inactive)"}, {"smiles": "COc1ccccc1Oc1c(NS(=O)(=O)c2ccc(C(C)(C)C)cc2)nc(-c2ncccn2)nc1OCCO", "activity change, negative = cytotoxic": "2.21% (inactive)"}, {"smiles": "CCN1CC(CCN2CCOCC2)C(c2ccccc2)(c2ccccc2)C1=O", "note": "(stereo not given)", "activity change, negative = cytotoxic": "3.47% (inactive)"}, {"smiles": "CCCOC(=O)c1ccc(N)cc1", "activity change, negative = cytotoxic": "8.25% (inactive)"}, {"smiles": "O=C(O)CCCCC1CCSS1", "note": "(stereo not given)", "activity change, negative = cytotoxic": "15.9% (inactive)"}, {"smiles": "Nc1ncnc(Nc2ccccc2)n1", "activity change, negative = cytotoxic": "7.09% (inactive)"}, {"smiles": "CC(C)(C)NCC(O)COc1cccc2c1CCC(=O)N2", "note": "(stereo not given)", "activity change, negative = cytotoxic": "9.64% (inactive)"}]}]}
